Experimental data as given in PubChem BioAssay AID1159580 (chemical genetic matrix, 2015).
About 2,000 (36%) of roughly 5,500 compounds were called active. Another 18% or so got no clear call; they are omitted. No stated cut-off is given here; in the data, active means normalized growth mostly below about 0.91 (no sharp cut-off); inconclusive means no clear call, values can overlap the other calls; inactive means mostly above about 0.92. This is one part of the list.

Assay: chemical genetic growth profiling, strain panel (AID 1159580);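 further: tested at 20 µM; growth read once vehicle control cultures reached saturation at 30 °C; 1 = growth at the plate median or of vehicle wells; lower values mean less growth of the strain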
Conditions: growth OD

Measured: normalized growth

COc1ccc(-c2cc(C(F)F)nn2-c2ccc(S(N)(=O)=O)cc2)cc1F
inactive: S. cerevisiae deletion strains, locus YJR075W, strain HOC1, active compounds read low 1.01 | S. cerevisiae deletion strains, locus YKL009W, strain mrt4, active compounds read low 1.02 | S. cerevisiae deletion strains, locus YKL068W, active compounds read low 1 | S. cerevisiae deletion strains, locus YKL085W, strain MDH1 (second series), active compounds read low 1 | S. cerevisiae deletion strains, locus YKL085W, strain MDH1, active compounds read low 1 | S. cerevisiae deletion strains, locus YKL160W, strain elf1, active compounds read low 0.995 | S. cerevisiae deletion strains, locus YKL190W, strain CNB1, active compounds read low 1 | S. cerevisiae deletion strains, locus YKR001C, strain vps1, active compounds read low 1.01 | S. cerevisiae deletion strains, locus YKR026C, strain gcn3, active compounds read low 1 | S. cerevisiae deletion strains, locus YKR091W, strain srl3, active compounds read low 1.01 | S. cerevisiae deletion strains, locus YLL001W, strain dnm1, active compounds read low 0.994 | S. cerevisiae deletion strains, locus YLL026W, active compounds read low 1 | S. cerevisiae deletion strains, locus YLL041C, strain sdh2, active compounds read low 1.01 | S. cerevisiae deletion strains, locus YLR027C, strain aat2, active compounds read low 1 | S. cerevisiae deletion strains, locus YLR039C, strain RIC1, active compounds read low 1.01 | S. cerevisiae deletion strains, locus YLR058C, strain SHM2, active compounds read low 1.01 | S. cerevisiae deletion strains, locus YLR102C, strain apc9, active compounds read low 1.01 | S. cerevisiae deletion strains, locus YLR113W, strain HOG1, active compounds read low 1.05 | S. cerevisiae deletion strains, locus YLR221C, strain rsa3, active compounds read low 1 | S. cerevisiae deletion strains, locus YLR258W, strain gsy2, active compounds read low 1.01 | S. cerevisiae deletion strains, locus YLR262C, strain YPT6 (second series), active compounds read low 1.01 | S. cerevisiae deletion strains, locus YLR262C, strain YPT6, active compounds read low 0.992 | S. cerevisiae deletion strains, locus YLR268W, strain sec22, active compounds read low 0.992 | S. cerevisiae deletion strains, locus YLR320W, strain mms22, active compounds read low 0.962 | S. cerevisiae deletion strains, locus YLR330W, strain CHS5, active compounds read low 1.01 | S. cerevisiae deletion strains, locus YLR342W, strain FKS1 (second series), active compounds read low 1.08 | S. cerevisiae deletion strains, locus YLR342W, strain FKS1, active compounds read low 0.991 | S. cerevisiae deletion strains, locus YLR357W, strain rsc2, active compounds read low 0.995 | S. cerevisiae deletion strains, locus YLR370C, strain arc18, active compounds read low 1.02 | S. cerevisiae deletion strains, locus YLR371W, strain rom2, active compounds read low 1.03 | S. cerevisiae deletion strains, locus YLR384C, strain iki3, active compounds read low 1 | S. cerevisiae deletion strains, locus YLR418C, strain cdc73, active compounds read low 0.951 | S. cerevisiae deletion strains, locus YML016C, strain PPZ1, active compounds read low 1 | S. cerevisiae deletion strains, locus YML032C, strain rad52, active compounds read low 1.05 | S. cerevisiae deletion strains, locus YML120C, strain ndi1, active compounds read low 0.999 | S. cerevisiae deletion strains, locus YML124C, strain tub3, active compounds read low 1.01 | S. cerevisiae deletion strains, locus YMR058W, strain fet3, active compounds read low 0.995 | S. cerevisiae deletion strains, locus YMR078C, strain ctf18, active compounds read low 1.02 | S. cerevisiae deletion strains, locus YMR125W, strain sto1, active compounds read low 1.02 | S. cerevisiae deletion strains, locus YMR129W, active compounds read low 1.01 | S. cerevisiae deletion strains, locus YMR205C, strain PFK2, active compounds read low 0.976 | S. cerevisiae deletion strains, locus YMR223W, strain ubp8, active compounds read low 1.04 | S. cerevisiae deletion strains, locus YMR231W, strain pep5, active compounds read low 1 | S. cerevisiae deletion strains, locus YMR263W, strain SAP30, active compounds read low 0.996 | S. cerevisiae deletion strains, locus YMR307W, strain GAS1, active compounds read low 1.04 | S. cerevisiae deletion strains, locus YNL067W, strain RPL9B, active compounds read low 0.996 | S. cerevisiae deletion strains, locus YNL071W, strain lat1, active compounds read low 0.996 | S. cerevisiae deletion strains, locus YNL128W, strain TEP1, active compounds read low 1 | S. cerevisiae deletion strains, locus YNL153C, strain GIM3, active compounds read low 0.982 | S. cerevisiae deletion strains, locus YNL183C, strain NPR1, active compounds read low 1 | S. cerevisiae deletion strains, locus YNL209W, strain ssb2, active compounds read low 1.01 | S. cerevisiae deletion strains, locus YNL233W, strain BNI4, active compounds read low 1.01 | S. cerevisiae deletion strains, locus YNL248C, strain rpa49, active compounds read low 0.996 | S. cerevisiae deletion strains, locus YNL250W, strain rad50, active compounds read low 1.02 | S. cerevisiae deletion strains, locus YNL271C, strain bni1, active compounds read low 1.02 | S. cerevisiae deletion strains, locus YNL298W, strain CLA4, active compounds read low 1.02 | S. cerevisiae deletion strains, locus YNL307C, strain MCK1, active compounds read low 1.03 | S. cerevisiae deletion strains, locus YNL322C, strain KRE1 (second series), active compounds read low 1 | S. cerevisiae deletion strains, locus YNL322C, strain KRE1, active compounds read low 1 | S. cerevisiae deletion strains, locus YNR049C, strain mso1, active compounds read low 1.01 | S. cerevisiae deletion strains, locus YNR052C, strain pop2, active compounds read low 1.03 | S. cerevisiae deletion strains, locus YOL006C, strain TOP1, active compounds read low 1.02 | S. cerevisiae deletion strains, locus YOL012C, strain htz1 1.3 | S. cerevisiae deletion strains, locus YOL147C, strain pex11, active compounds read low 1.01 | S. cerevisiae deletion strains, locus YOR001W, strain rrp6, active compounds read low 1.01 | S. cerevisiae deletion strains, locus YOR061W, strain CKA2, active compounds read low 1 | S. cerevisiae deletion strains, locus YOR069W, strain VPS5, active compounds read low 1 | S. cerevisiae deletion strains, locus YOR070C, strain gyp1, active compounds read low 1 | S. cerevisiae deletion strains, locus YOR080W, strain dia2, active compounds read low 0.99 | S. cerevisiae deletion strains, locus YOR083W, strain WHI5, active compounds read low 0.989 | S. cerevisiae deletion strains, locus YOR106W, strain vam3, active compounds read low 0.993 | S. cerevisiae deletion strains, locus YOR136W, strain idh2, active compounds read low 1.02 | S. cerevisiae deletion strains, locus YOR144C, strain elg1, active compounds read low 1.01 | S. cerevisiae deletion strains, locus YOR184W, strain ser1, active compounds read low 1.05 | S. cerevisiae deletion strains, locus YOR231W, strain MKK1, active compounds read low 1.04 | S. cerevisiae deletion strains, locus YOR265W, strain rbl2, active compounds read low 1.01 | S. cerevisiae deletion strains, locus YOR270C, strain vph1, active compounds read low 0.976 | S. cerevisiae deletion strains, locus YOR290C, strain snf2, active compounds read low 1.01 | S. cerevisiae deletion strains, locus YOR316C, strain cot1, active compounds read low 1.01 | S. cerevisiae deletion strains, locus YPL051W, strain arl3, active compounds read low 0.991 | S. cerevisiae deletion strains, locus YPL055C, strain LGE1, active compounds read low 0.97 | S. cerevisiae deletion strains, locus YPL078C, strain atp4, active compounds read low 0.998 | S. cerevisiae deletion strains, locus YPL106C, strain sse1, active compounds read low 0.993 | S. cerevisiae deletion strains, locus YPL240C, strain hsp82, active compounds read low 0.99 | S. cerevisiae deletion strains, locus YPL241C, strain CIN2, active compounds read low 0.999 | S. cerevisiae deletion strains, locus YPL256C, strain CLN2, active compounds read low 1.09 | S. cerevisiae deletion strains, locus YPR119W, strain clb2, active compounds read low 1 | S. cerevisiae deletion strains, locus YPR141C, strain kar3, active compounds read low 1.01 | S. cerevisiae deletion strains, locus YPR163C, strain tif3, active compounds read low 1 | S. cerevisiae deletion strains, locus YPR167C, strain met16, active compounds read low 1.01 | S. cerevisiae deletion strains, strain wtn01, active compounds read low 1.02 | S. cerevisiae strains, strain wild type, active compounds read low 1.01
